Source: paper PMC4552634, “A New Set of Chemical Starting Points with Plasmodium falciparum Transmission-Blocking Potential for Antimalarial Drug Discovery” (PLoS ONE, 2015)
In all, about 13,000 compounds went through this assay and about 3,200 (25%) showed an effect of 50% or more. This is one part of the list.

tested on: P. falciparum stage V gametocytes; parameters: BacTiter-Glo ATP luminescence viability of purified stage V gametocytes in 384-well plates, per cent inhibition versus DMSO; conditions: 48 h, 5 µM; inhibitor

| SMILES | % Inhibition [%] |
| --- | --- |
| CCN(CC)CCN(Cc1ccc(-c2ccc(C(F)(F)F)cc2)cc1)C(=O)Cn1c(CCc2cc(F)c(F)c(F)c2)nc(=O)c2ccccc21 [TCMDC-140944] | 66.72 |
| COc1cc2c(cc1S(=O)(=O)c1ccc(NC(=O)Nc3ccc(F)cc3)cc1)CCN(C)CC2 [TCMDC-141793] | 32.2 |
| N=C(N=C(NCCCCCCNC(=NC(=N)NCc1ccc(Cl)c(Cl)c1)N1CCCCC1)N1CCCCC1)NCc1ccc(Cl)c(Cl)c1 [TCMDC-131816] | 118.5 |
| COc1ccc(S(=O)(=O)NC2CCN(c3cc(C)nc(Nc4cccc(C#N)c4)n3)CC2)cc1 [TCMDC-134215] | 11.7 |
| Cc1noc(C)c1-c1cccc(CNCc2ccc(-c3ccc(-c4nc5cc(C(F)(F)F)ccc5[nH]4)cc3)cc2)c1.O=C(O)C(F)(F)F [TCMDC-133058] | 15.98 |
| O=C(/C=C/c1ccc(Cl)c(Cl)c1)NCCCCCN1CCCN(C(=O)Nc2cc(Cl)cc(Cl)c2)CC1 [TCMDC-135760] | -3.132 |
| Cc1nn(-c2ccccc2)c2sc(C(=O)N(CCCN(C)C)c3nc(-c4ccccc4)cs3)cc12 [TCMDC-125428] | 100.2 |
| Nc1oc2c(CN3CCCCCC3)c(O)ccc2c(=O)c1-c1nc2ccccc2s1 [TCMDC-124554] | -27.76 |
| O=C(NCC1CC1)C1CCN(C(c2ccccc2)c2nc3ccccc3s2)CC1 (centres unmarked) [TCMDC-135523] | -36.83 |
| Cc1nc2nc(N)nc(N)c2c(C)c1Cc1ccc(N)cc1 [TCMDC-137633] | -5.029 |
| CCCC(C)N(Cc1ccc(C(C)(C)C)cc1)C(=O)c1ccc(OC)cc1 (centres unmarked) [TCMDC-139782] | 14.81 |
| O=C(NCCc1ccccc1)N(Cc1ccccc1-c1ccc(CNC2CCCC2)cc1)C1CCN(Cc2ccccc2)CC1 [TCMDC-140613] | 98.8 |
| CCc1ccc(NC(=O)c2ccc(CN3CCCN(Cc4ccc(C)s4)CC3)cc2)cc1 [TCMDC-136449] | 10.45 |
| O=C(Cc1c[nH]cn1)Nc1cccc(-c2ccc(-c3nc4cc(C(F)(F)F)ccc4[nH]3)s2)c1 [TCMDC-136945] | 84.53 |
| Cc1cccc(CNc2nc(C)cc(N[C@@H](Cc3ccccc3)C(=O)NC3CCCC3)n2)c1 [TCMDC-134886] | 14.7 |
| N#Cc1ccc(CN2CCC(Oc3ccc(NC(=O)c4ccco4)cc3Cl)CC2)cc1 [TCMDC-133957] | 8.133 |
| COc1ccccc1Nc1nc(C)cc(NCc2ccc(-c3c(C)noc3C)cc2)n1 [TCMDC-133453] | 12.57 |
| Cc1ccoc1C(=O)Nc1cccc(-c2cccc(-c3nc4c(C)cccc4[nH]3)c2)c1 [TCMDC-136836] | 81.69 |
| Fc1ccc(NC(=S)NN=Cc2ccccn2)cc1 [TCMDC-125521] | 108.6 |
| Cc1c(Cc2ccccc2Cl)cnc2nc(N)nc(N)c12 [TCMDC-137245] | 7.074 |
| COc1ccc(Cl)cc1N1CCN(CCCNC(=O)c2ccc(-c3nc4c(C)cccc4[nH]3)s2)CC1 [TCMDC-140050] | -10.33 |
| Cc1[nH]c(C)c(-c2ccc(S(=O)(=O)c3ccc(Cl)cc3)cc2)c(=O)c1Cl [TCMDC-137412] | 67.97 |
| N#Cc1ccc(N(CCOc2ccc(Cl)c(Cl)c2)Cc2ccccc2C(F)(F)F)cc1C(F)(F)F [TCMDC-132795] | -20.83 |
| CCNc1cc(C(=O)N[C@@H](Cc2ccccc2)[C@H](O)CNCCc2cc(OC)cc(OC)c2)cc(N2CCCCS2(=O)=O)c1 [TCMDC-134842] | 28.85 |

| SMILES | % Inhibition [%] |
| --- | --- |
| Nc1c2c(nc3ccc(NC(=O)CCCc4ccccc4)cc13)CCCC2 [TCMDC-139057] | 98.45 |
| COc1ccccc1N1CCN(CCCCNC(=O)c2ccc(NC(=O)c3ccc(OC(F)(F)F)cc3)cc2)CC1 [TCMDC-137780] | -5.009 |
| CC1(C)N=C(N)N=C(N)N1OCCc1ccccc1 [TCMDC-131597] | -4.135 |
| CCC(C)c1ccc(NC(=O)Nc2ccnc3ccccc23)cc1 (centres unmarked) [TCMDC-139723] | 3.75 |
| OC1CCCN(Cc2ccc(-c3ccc(-c4nc5ccc(F)cc5[nH]4)s3)cc2)C1 (stereo not drawn) [TCMDC-133821] | -16.69 |
| COc1ccc(CNCCc2cccs2)cc1-c1ccc(OC)c(S(=O)(=O)NCCN2CCCC2)c1 [TCMDC-132476] | 71.75 |
| COc1ccccc1CCNc1nccc(N[C@@H](Cc2ccccc2)C(=O)NCc2cccs2)n1 [TCMDC-134745] | 80.93 |
| COc1ccc2ncc(F)c(CCN3CCC(NCc4cc(C)c5c(c4)OCCO5)CC3)c2n1 [TCMDC-136209] | 19.66 |
| CN1CCN(c2cc3c(cc2Br)CCN3C(=O)Nc2ccc(-c3cnc4ccccc4c3)cc2)CC1 [TCMDC-139280] | 14.3 |
| Fc1ccc(NC(=S)NCCc2ccccc2)cc1 [TCMDC-123847] | -9.114 |
| CC(C)(C)NCCN(Cc1ccc(-c2ccc(C(F)(F)F)cc2)cc1)C(=O)Cn1c(CCc2cccc(F)c2F)nc(=O)c2ccccc21 [TCMDC-141080] | 105.1 |
| CC(C)(C)n1nnnc1C(c1cccnc1)N(Cc1ccccc1)Cc1ccc(Cl)cc1 (centres unmarked) [TCMDC-123530] | 11.45 |
| CCc1cn2c3c(cc(C(=O)N[C@@H](Cc4ccccc4)[C@H](O)CNCc4ccc(C)cc4)cc13)N(C)S(=O)(=O)CC2 [TCMDC-135924] | 11.35 |
| O=C(Nc1ccccc1Cl)N(Cc1cc(Cl)cc(Cl)c1)CC(O)COc1ccc(Cl)c(F)c1 (centres unmarked) [TCMDC-141477] | 10.95 |
| Cc1nn(-c2ccccc2)c2nc(-c3ccccc3)cc(C(=O)N3CCOCC3)c12 [TCMDC-124527] | -18.66 |
| CC(C(=O)OCCOCn1cnc2c(=O)[nH]c(N)nc21)N(C)C(=O)OC(C)(C)C (stereo not drawn) [TCMDC-137343] | 21.46 |
| CC(=O)C1(c2ccccc2)CCN(CCC2(c3ccc(Cl)c(Cl)c3)CN(C(=O)CC(C)C)CCO2)CC1 (centres unmarked) [TCMDC-135324] | -34.64 |
| CCN(CC)CCNC(=O)c1ccc(NC(=O)c2oc3c(Cl)cccc3c2C)cc1 [TCMDC-125463] | 22.65 |
| Cc1cc(N2CCCC2)nc(Nc2ccc(NC(=O)c3ccco3)cc2)n1 [TCMDC-124965] | -16.57 |
| O=C(/C=C/c1cccc(Br)c1)NCCCCCN1CCC(c2c[nH]c3ccccc23)CC1 [TCMDC-139233] | 3.439 |
| O=C(NC1CCN(c2ccc(F)cc2[N+](=O)[O-])CC1)c1cccs1 [TCMDC-133786] | 14.81 |
| CCCN(CCC)C(=O)c1cc(C(=O)N[C@@H](Cc2ccccc2)[C@H](O)CNCc2cccc(OC)c2)cc(N2CCCCS2(=O)=O)c1 [TCMDC-138893] | -16.98 |
| COc1ccc2nccc([C@@H](O)CN3CCC(NCc4cc5ccccc5o4)CC3)c2c1 [TCMDC-140521] | 12.09 |
| O=C(Nc1ccc(-c2nc3ccccc3[nH]2)cc1)c1cnc(Cl)c(Cl)c1 [TCMDC-125109] | -47.86 |

| SMILES | % Inhibition [%] |
| --- | --- |
| COc1c(F)ccc2ncc(Cl)c(CCN3CCC(NCc4ccc5c(n4)NC(=O)CS5)CC3)c12 [TCMDC-141955] | 54.36 |
| CN(C)c1ccc(-c2ccc(C(=O)NC3CCN(Cc4ccc5c(c4)OCCO5)CC3)s2)cc1 [TCMDC-134339] | -48.84 |
| CC(C)CCN1CCCN(Cc2ccc(C(=O)NCc3ccc(Cl)cc3)cc2)CC1 [TCMDC-136452] | -12.3 |
| COc1ccc2nccc([C@@H](O)CN3CCC(NCC(=O)Nc4cc(F)cc(F)c4)CC3)c2n1 [TCMDC-140675] | -19.08 |
| CC1(C)CN(CCC2CCC(NC(=O)/C=C/c3ccc(F)cc3F)CC2)Cc2ccc(C#N)cc21 (centres unmarked) [TCMDC-139504] | 4.044 |
| CN/C(=C\[N+](=O)[O-])NCCSCc1cc(C)c(CN(C)C)s1 [TCMDC-131256] | 8.916 |
| COc1ccc2nc(C)cc(NN=Cc3ccncc3)c2c1 [TCMDC-142017] | 88.79 |
| Clc1ccc(-c2[nH]c3ccccc3c2CN2CCC(N3CCCCC3)CC2)cc1 [TCMDC-141631] | 17.32 |
| Cc1cc(N2CCCC2)nc(Nc2ccc(NC(=O)c3ccc(Br)o3)cc2)n1 [TCMDC-124708] | -0.4475 |
| CCN(CC)Cc1cc(Nc2c3ccc(Cl)cc3nc3cccc(OC)c23)ccc1O [TCMDC-139222] | 106.6 |
| COc1cc(C(=O)NCCCN2CCN(c3cccc(Cl)c3)CC2)ccc1-c1cc2cc(Cl)c(Cl)cc2[nH]1 [TCMDC-139622] | 6.24 |
| Fc1cccc(COc2ccc(Nc3ncnc4ccc(-c5nnc(C(F)(F)F)o5)cc34)cc2Cl)c1 [TCMDC-138162] | -34.34 |
| COc1ccc2c(=O)ccn(CCN3CCC(NCc4ccc5c(n4)NC(=O)CS5)CC3)c2c1 [TCMDC-141809] | -63.52 |
| C[C@H](Nc1nc(C(Oc2ccccc2)c2ccccc2)nc2[nH]ncc12)c1ccccc1 (stereo partly drawn) [TCMDC-136553] | 53.92 |
| CCCC1(NC[C@@H](O)[C@H](Cc2ccccc2)NC(=O)c2cc(NCC)cc(N3CCCCS3(=O)=O)c2)CCC1 [TCMDC-135374] | 23.04 |
| Cc1ccc(NC(=O)Nc2ccccc2F)cc1-c1ccc(C(=O)Nc2ccncc2)cc1 [TCMDC-133706] | -10.32 |
| CN1CCN(CCCN(Cc2csc(-c3ccc(CNCc4ccccc4)cc3)n2)S(=O)(=O)c2ccccc2Cl)CC1 [TCMDC-141603] | 99.67 |
| CC(Sc1n[nH]c(-c2ccccc2Br)n1)C(=O)Nc1ccc(F)cc1 (centres unmarked) [TCMDC-125115] | -62.46 |
| Cn1nccc1C(=O)NCCNCc1cccc(-c2cccc(-c3nc4cc(F)ccc4[nH]3)c2)c1.O=C(O)C(F)(F)F [TCMDC-133020] | -34.05 |
| O=C(NC1CC1)c1ccc(Nc2nccc(-c3c(-c4cccc(NC(=O)c5c(F)cccc5F)c4)nn4ccccc34)n2)cc1 [TCMDC-136002] | -35.37 |
| COc1cccc2cc(C(=O)N[C@@H](CC(C)C)C(=O)N[C@H](C=NN3CCOC3=O)Cc3ccccc3)oc12 [TCMDC-136074] | -0.683 |
| CC1(C)N=C(N)N=C(N)N1OCCNCc1ccc(Cl)cc1 [TCMDC-131628] | 11.83 |
| C[C@@H](COc1ccc(-c2ccccc2)cc1)CON1C(N)=NC(N)=NC1(C)C [TCMDC-124029] | 25.59 |
